Experimental data: PubChem BioAssay AID504621 (Broad Institute, 2011)
Among all 310,000 compounds or so, about 970 (0.31%) were called active. Only a selection was taken, and actives are over-represented in it overall. Values without a mark were called inactive.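 How the source made its calls: active means every replicate shows inhibition above about 80%, whatever the replicate mean (limit read from the data); inconclusive means mean inhibition reaches the set limit but some replicate falls short; inactive means the rest.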

Assay: growth inhibition of PfHsp90-expressing yeast, primary screen, antimalarial PfHsp90 inhibitor project, S. cerevisiae, BacTiter-Glo luminescence, single point, set 2 (AID 504621);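 further: yeast relying on Plasmodium falciparum Hsp90 in place of its own; 0% = DMSO neutral controls and 100% = 20 µM radicicol positive controls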
Conditions: BacTiter-Glo ATP, 48 h, at 9.4 µM, active compounds read high, yeast lacking PDR1 and PDR3 efflux regulators

| Structure (SMILES) | inhibition |
| --- | --- |
| CC(=O)CCC(=O)c1ccc2ccccc2c1 | 14.9% |
| Fc1ccccc1COc1cccc2cccnc12 | 5.74% |
| COC(=O)Cn1cc(/C=C/[N+](=O)[O-])c2ccccc21 | -17% |
| COC(=O)/C=C\C(=O)Nc1cccc([N+](=O)[O-])c1 | 106% (active) |
| O=C(Nc1nc(-c2ccco2)c(-c2ccco2)s1)c1ccco1 | 92% (active) |
| COC[C@@H]1NS(=O)(=O)c2ccc(Br)cc2O[C@H]1c1ccccc1 | -9.7% |
| Cc1c[n+]([O-])ccc1[N+](=O)[O-] | 4.7% |
| Oc1ccccc1/C=N/n1c(-c2cccs2)n[nH]c1=S | -9.75% |
| COc1ccc(/C=C/C(=O)c2ccc(OC)cc2O)cc1 | 3.31% |
| CSc1ncnc2c1ncn2CC(=O)C1CCC2C3CCC4=CC(=O)CCC4(C)C3CCC12C (stereo not given) | 17% |
| CCCCCCCCCCOC(=O)Cn1c(COc2ccc(C)cc2)[n+](C)c2ccccc21 | 110% (active) |
| CN(CC(=O)O)C(=O)c1ccccc1 | 28.8% |
| C#CCOCCOCCOCCNc1nc(N2CCOCC2)nc(N2CCN(C(=O)[C@H](Cc3ccc(O)cc3)n3cc(CCO)nn3)CC2)n1 | 2.07% |
| COc1ccc2sc(-c3ccc(N(C)C)cc3)c(C#CCO)c2c1 | 15% |
| O=C(O)CC1=C(Nc2ccccc2)C(=O)N(c2ccccc2)C1c1ccc(Cl)cc1 (stereo not given) | -10.5% |
| Oc1c(CN2CCCC2)cc(COCc2ccccc2)c2cccnc12 | 16.4% |
| O=C1C=CC(=O)N1c1ccc(N2CCCCC2)cc1 | 109% (active) |
| COc1cccc2c1C(=O)c1c(O)c3c(c(O)c1C2=O)CC(O)(C(C)=NNC(=O)c1ccc(Cl)c(Cl)c1)CC3OC1CC(N)C(O)C(C)O1 (stereo not given) | -3.52% |
| COc1ccc(/C=C2/CCCc3ccccc3C2=O)cc1 | 17.4% |
| O=C(CSc1ccc(-c2ccccn2)nn1)Nc1ccccc1 | 119% (active) |

| Structure (SMILES) | inhibition |
| --- | --- |
| CSCCC(NC(=O)COc1ccccc1)C(=O)N1CCN(c2cccc(C(F)(F)F)c2)CC1 (stereo not given) | 46.4% |
| NNc1cccc(C=Cc2ccccc2)cc1=O | 17.2% |
| CSc1nnc(NC(=O)c2nc(S(=O)(=O)Cc3ccc(C)cc3)ncc2Cl)s1 | 11.8% |
| CC(=O)Nc1ccc(S(=O)(=O)Nc2ccc(N3CCCCC3)cc2)cc1 | 26.6% |
| Cc1cc2c(cc1C)NC1(C[C@H]3CCC(=O)N4CC[C@@H](C1)[C@@H]34)C(=NC(C)(C)CC(C)(C)C)N2 (stereo not given in full) | 3.65% |
| O=[N+]([O-])c1ccc(N=NNc2ccc([N+](=O)[O-])cc2)cc1 | -30.4% |
| CSCCC(NC(=O)COc1ccccc1)C(=O)OCc1ccc(Cl)cc1 (stereo not given) | 6.52% |
| O=C(Nc1ccccc1)c1nnsc1S(=O)(=O)c1ccc(Cl)cc1 | 126% (active) |
| CN(CCc1ccccc1)C(=O)c1cccc(NC(=O)Cc2cccc(NC(=O)C3CCCN(C(=O)CCc4ccccc4)C3)c2)c1 (stereo not given) | -1.39% |
| CCCCC(=O)NC(c1ccc(OC)c(OC)c1)c1ccc2cccnc2c1O (stereo not given) | 25.2% |
| O=C(Nc1ccc(Cl)cc1)Nc1nnc(/C=C/c2ccccc2)s1 | 8.47% |
| COC1C(CO)OC(n2cnc3c(=S)nc(N)[nH]c32)C1O (stereo not given) | 24.5% |
| CC(C)OC(=O)c1ccc(NCc2cc(O)ccc2O)cc1Cl | 121% (active) |
| O=C(CC1SCCNC1=O)Nc1ccc(Cl)c(Cl)c1 (stereo not given) | 15% |
| O=C(/C=C/c1ccc(Cl)c([N+](=O)[O-])c1)c1cccnc1 | 104% (active) |
| CCN(/N=C/c1ccc(N(C)C)cc1)c1nc2ccccc2[nH]1 | 24% |
| Cc1ccc2nc(Nc3ccccc3)cc(C)c2c1 | -1.32% |
| O=C(CC(O)(C(F)(F)F)C(F)(F)F)Nc1ccc(Cl)c(Cl)c1 | 123% (active) |
| N#CC1=C(N)Oc2cc(N)ccc2C1c1ccccc1 (stereo not given) | -6.35% |
| O=C(C[C@H]1C/C=C\C[C@@H](NC(=O)OCC2c3ccccc3-c3ccccc32)C(=O)O[C@@H](c2ccccc2)CNC1=O)N[C@H](CO)Cc1ccccc1 | -13.9% |

| Structure (SMILES) | inhibition |
| --- | --- |
| Cc1ccc(OCCCn2c(=O)oc3ccccc32)cc1 | -16.3% |
| FC(F)(F)c1cnc(Oc2ccccc2-c2nnc(-c3ccc(Cl)cc3)o2)c(Cl)c1 | -8.43% |
| COc1ccc(CCC(=O)Nc2ccc(Cl)c(S(=O)(=O)N3CCOCC3)c2)cc1OC | -12.1% |
| FC(F)(F)c1ccc(-c2cccc3c2C2CC3CCN2Cc2ccccc2)cc1 (stereo not given) | 6.57% |
| Oc1cccc(/C=N/Nc2ccc(Cl)nn2)c1O | 1.34% |
| Cn1nccc1C(=O)N1CCCC(C(=O)c2ccc(Oc3ccccc3)cc2)C1 (stereo not given) | -45.9% |
| O=C(Cc1ccccc1)NC(=S)Nc1ccc(N2CCCCC2)cc1 | -35.9% |
| COc1ccc(CC(=O)NC(C)c2ccc(Cl)c(Cl)c2)cc1S(=O)(=O)N1CCOCC1 (stereo not given) | 15.2% |
| CCCCN(C(=O)CSCc1ccc(C)cc1)c1c(N)n(Cc2ccccc2)c(=O)[nH]c1=O | -17.2% |
| Cc1cccc(C=CC(=O)c2ccc(Cl)cc2)c1 | 5.15% |
| COc1ccc(-c2nn(-c3ccccc3)cc2/C=N/Nc2ccccn2)cc1OC | -22% |
| Oc1ccc(Br)cc1/C=N/Nc1ccccn1 | 107% (active) |
| O=S(=O)(Nc1ccc2ccccc2c1)N1CCCCC1 | 2.41% |
| O=S(=O)(NC1CCCCC1N1CCCCC1)c1ccc(Cl)cc1 (stereo not given) | -25% |
| CC1=CC(=NNS(=O)(=O)c2ccc([N+](=O)[O-])cc2)CC(C)(C)C1 | -10.2% |
| Oc1ccc2ccccc2c1N=Nc1nccs1 | 131% (active) |
| CC(C)(C)OC(=O)N(Cc1ccccc1)Cc1ccc(OCc2cccc(NC(=O)c3ccccc3)c2)cc1 | 25% |
| Oc1c(Cl)cc(Cl)c(Cl)c1Cc1c(O)c(Cl)cc(Cl)c1Cl | 108% (active) |
| O=C(CSc1ccc(-c2ccco2)nn1)Nc1cccc(F)c1 | -6.54% |
| O=C(NNC(=O)c1ccccc1O)c1ccccc1O | -9.27% |
